{
  "source": "the supplement of paper PMC9477273",
  "system": "DRIVER-selected RNA biosensor (aptazyme) pool",
  "test": "maximum fold change of ribozyme cleavage across biosensor pool versus no-compound control; higher = stronger biosensor response (ligand inhibits cleavage)",
  "settings": "10 µM",
  "procedure,_shortened": "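A pool of 1,730 ribozyme biosensors, resynthesized on an array, was transcribed with T7 at 37°C for 15–30 min in 9 mM rNTPs, with one compound present at a final 10 µM (added from a 10x DMSO stock). Reverse transcription followed at 50°C, and the cleaved and uncleaved products were PCR-barcoded and counted by Illumina sequencing. The reported fold change of cleavage is the highest value across all biosensors, taken as the ratio of cleaved:uncleaved read fractions relative to a no-compound condition and corrected with reference sequences.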",
  "data": [
    {"molecule": "COc1ccc2nc3oc(C(=O)NCCCN4CCC(Cc5ccccc5)CC4)cc3cc2c1", "values": [
      {"measurement": "maximum fold change", "result": 5.98}
    ]},
    {"molecule": "CC1CCC(NC(=O)c2cc(C3CC3)n[nH]2)CC1", "note": "(stereo unspecified)", "values": [
      {"measurement": "maximum fold change", "result": 1.87}
    ]},
    {"molecule": "CCO/C=N/c1oc(C)c(C)c1C#N", "values": [
      {"measurement": "maximum fold change", "result": 3.22}
    ]},
    {"molecule": "CS(=O)(=O)c1ccc2nc(NC(=O)c3cc4ccccc4o3)sc2c1", "values": [
      {"measurement": "maximum fold change", "result": 7.28}
    ]},
    {"molecule": "O=C1N=c2sc(nn2C(=N)/C/1=Cc1cccn1Cc1ccccc1F)N1CCCC1", "values": [
      {"measurement": "maximum fold change", "result": 4.06}
    ]},
    {"molecule": "CC1CCN(CCCNC(=O)c2ccc(CS(=O)(=O)Cc3ccc(Cl)cc3)o2)CC1", "values": [
      {"measurement": "maximum fold change", "result": 2.2}
    ]},
    {"molecule": "O=C(NCCCc1ccccc1)C1CCN(c2nnc(N3CCCC3=O)s2)CC1", "values": [
      {"measurement": "maximum fold change", "result": 3.05}
    ]},
    {"molecule": "COc1ccc(cc1)C1=N/C(=Cc2cc(OC)ccc2OC)/C(=O)O1", "values": [
      {"measurement": "maximum fold change", "result": 1.9}
    ]},
    {"molecule": "COc1ccc(-c2nc(CS(=O)(=O)CC(=O)NC3CCC(C)CC3)c(C)o2)cc1", "note": "(stereo unspecified)", "values": [
      {"measurement": "maximum fold change", "result": 2.18}
    ]},
    {"molecule": "CCN1CCCC1CNC(=O)CS(=O)(=O)Cc1nc(-c2ccc(C)cc2)oc1C", "note": "(stereo unspecified)", "values": [
      {"measurement": "maximum fold change", "result": 2.2}
    ]},
    {"molecule": "CCOC(=O)c1cnc2c(C)c(Cl)ccc2c1NCc1ccco1", "values": [
      {"measurement": "maximum fold change", "result": 6.11}
    ]},
    {"molecule": "N#C/C(=Cc1c(Oc2ccccc2)nc2n(c1=O)cccc2)/c1nc2c(s1)cccc2", "values": [
      {"measurement": "maximum fold change", "result": 21}
    ]},
    {"molecule": "N#C/C(=Cc1c(Oc2cccc(c2)C)nc2n(c1=O)cccc2)/c1nc2c([nH]1)cccc2", "values": [
      {"measurement": "maximum fold change", "result": 7.83}
    ]},
    {"molecule": "COc1cc(OC)c(OC)cc1/C=C1N=C(c2ccco2)OC1=O", "values": [
      {"measurement": "maximum fold change", "result": 2.19}
    ]},
    {"molecule": "Cc1ccccc1-c1nc(CS(=O)(=O)CC(=O)N2CCN(Cc3ccccc3)CC2)c(C)o1", "values": [
      {"measurement": "maximum fold change", "result": 3.66}
    ]},
    {"molecule": "Cc1c(C(=O)NCc2ccccc2Cl)oc2c1-c1[nH]ncc1CC2", "values": [
      {"measurement": "maximum fold change", "result": 2.79}
    ]},
    {"molecule": "CCOC(=O)C1=C(C)Nc2nc(-c3cccs3)nn2C1c1ccc(C#N)cc1", "note": "(stereo unspecified)", "values": [
      {"measurement": "maximum fold change", "result": 1.85}
    ]},
    {"molecule": "CNc1cnn(C23CC4CC(CC(CC(=O)O)(C4)C2)C3)c(=O)c1Cl", "values": [
      {"measurement": "maximum fold change", "result": 4.5}
    ]},
    {"molecule": "CCOc1ccc(CCNC2=NS(=O)(=O)C(c3ccc(C)cc3)=C2C)cc1OCC", "values": [
      {"measurement": "maximum fold change", "result": 3.71}
    ]},
    {"molecule": "Cc1c(C(=O)NC2CCCCCC2)sc2ncnc(N3CCCCC3C)c12", "note": "(stereo unspecified)", "values": [
      {"measurement": "maximum fold change", "result": 2.58}
    ]},
    {"molecule": "CCc1ccc(C2c3c(-c4ccccc4O)n[nH]c3C(=O)N2CC2CCCO2)cc1", "note": "(stereo unspecified)", "values": [
      {"measurement": "maximum fold change", "result": 1.83}
    ]},
    {"molecule": "O=C(Cn1ccc2cc(S(=O)(=O)N3CCCC3)ccc21)NC1CC1", "values": [
      {"measurement": "maximum fold change", "result": 2.36}
    ]},
    {"molecule": "CCOC(=O)c1cnc(SC)nc1N", "values": [
      {"measurement": "maximum fold change", "result": 3.4}
    ]},
    {"molecule": "Cc1ccc(C(=O)/C=C2\\Nc3ccccc3NC2=O)cc1C", "values": [
      {"measurement": "maximum fold change", "result": 7.35}
    ]},
    {"molecule": "CCN1CCN(C(=O)c2cc(C)nn2-c2ccccc2)CC1", "values": [
      {"measurement": "maximum fold change", "result": 2.67}
    ]},
    {"molecule": "C=C(C)Cn1c(NCCCN2CCOCC2)nc2c1c(=O)[nH]c(=O)n2C", "values": [
      {"measurement": "maximum fold change", "result": 2.3}
    ]},
    {"molecule": "Cc1oc2ncn3c(C)nnc3c2c1C(=O)NC1CC1", "values": [
      {"measurement": "maximum fold change", "result": 2.62}
    ]},
    {"molecule": "O=C(c1ccc(CS(=O)c2cccc(Cl)c2)o1)N1CCN(C2CCCCC2)CC1", "note": "(stereo unspecified)", "values": [
      {"measurement": "maximum fold change", "result": 2.71}
    ]},
    {"molecule": "O=C(NC1CCN(Cc2ccccc2)CC1)c1cc2c(=O)oc3ccccc3c2s1", "values": [
      {"measurement": "maximum fold change", "result": 7.21}
    ]},
    {"molecule": "O=C(CCc1ccccc1)N1CCC(c2ccccc2)C1", "note": "(stereo unspecified)", "values": [
      {"measurement": "maximum fold change", "result": 1.79}
    ]},
    {"molecule": "Cc1oc(-c2ccccc2F)nc1CS(=O)(=O)CC(=O)NC1CCCC(C)C1C", "note": "(stereo unspecified)", "values": [
      {"measurement": "maximum fold change", "result": 4.66}
    ]},
    {"molecule": "CCOc1ccc(CCNC(=O)Cn2ccc3cc(S(=O)(=O)N4CCCC4)ccc32)cc1", "values": [
      {"measurement": "maximum fold change", "result": 3.07}
    ]},
    {"molecule": "CCCCNCc1c(C(=O)O)c(C)n(Cc2cc(C)ccc2C)c1C", "values": [
      {"measurement": "maximum fold change", "result": 2.79}
    ]},
    {"molecule": "COc1ccc(C=C2C(=O)c3ccccc3C2=O)cc1O", "values": [
      {"measurement": "maximum fold change", "result": 4.65}
    ]},
    {"molecule": "Cc1cc(C)cc(-n2c(C)cc(/C=C3\\C(=N)N4N=C(N5CCOCC5)SC4=NC3=O)c2C)c1", "values": [
      {"measurement": "maximum fold change", "result": 4.19}
    ]},
    {"molecule": "CCOCCCNC(=O)c1cc(C)nn1-c1ccccc1", "values": [
      {"measurement": "maximum fold change", "result": 2.81}
    ]},
    {"molecule": "Brc1ccc(/C=N/c2nc3ccccc3n2CCN2CCCCC2)cc1", "values": [
      {"measurement": "maximum fold change", "result": 2.07}
    ]},
    {"molecule": "COc1ccc(OC)c(/C=C2/N=C(c3cccc(Cl)c3Cl)OC2=O)c1", "values": [
      {"measurement": "maximum fold change", "result": 4.84}
    ]},
    {"molecule": "O=C(c1cc(-c2ccccc2)n[nH]1)N1CCn2c1nc1ccccc12", "values": [
      {"measurement": "maximum fold change", "result": 5.17}
    ]},
    {"molecule": "O=C(CCNC(=O)Cn1cnc2sc3c(c2c1=O)CCCC3)NCC1CCCO1", "note": "(stereo unspecified)", "values": [
      {"measurement": "maximum fold change", "result": 3.04}
    ]},
    {"molecule": "COc1ccc(C(=O)Cn2c3ccccc3n3nc(-c4ccccc4)nc23)cc1OC", "values": [
      {"measurement": "maximum fold change", "result": 4.22}
    ]},
    {"molecule": "Cc1ccc(-c2nc(CS(=O)(=O)CC(=O)NCCCN(C)Cc3ccccc3)c(C)o2)cc1", "values": [
      {"measurement": "maximum fold change", "result": 3.58}
    ]},
    {"molecule": "COc1ccc(-c2cn3c(C)c(C(=O)NCCCOC(C)C)sc3n2)cc1", "values": [
      {"measurement": "maximum fold change", "result": 2.79}
    ]},
    {"molecule": "COC(=O)/C(C#N)=C/c1c(Oc2ccccc2Cl)nc2ccccn2c1=O", "values": [
      {"measurement": "maximum fold change", "result": 3.58}
    ]},
    {"molecule": "CC1=[N+](CCCS(=O)(=O)O)SC2C=CC(Cl)=CC12", "note": "(stereo unspecified)", "values": [
      {"measurement": "maximum fold change", "result": 1.77}
    ]},
    {"molecule": "CCOc1cc(C2c3c(-c4ccccc4O)n[nH]c3C(=O)N2CCO)ccc1OCc1ccccc1", "note": "(stereo unspecified)", "values": [
      {"measurement": "maximum fold change", "result": 3.55}
    ]},
    {"molecule": "COc1cccc(-c2nc3sc4c(c3c(=O)n2CC(=O)NC2CCCCC2)CCCC4)c1", "values": [
      {"measurement": "maximum fold change", "result": 1.74}
    ]},
    {"molecule": "N#C/C(=Cc1c(Oc2ccc(c(c2)C)Cl)nc2n(c1=O)cccc2)/C(=O)N1CCCCC1", "values": [
      {"measurement": "maximum fold change", "result": 2.6}
    ]},
    {"molecule": "C=Cc1ccc(Cn2c(C)c(CNCCc3ccccc3)c(C(=O)O)c2C)cc1", "values": [
      {"measurement": "maximum fold change", "result": 2.07}
    ]},
    {"molecule": "COc1ccc(S(=O)Cc2ccc(C(=O)NC3CC3)o2)cc1", "note": "(stereo unspecified)", "values": [
      {"measurement": "maximum fold change", "result": 2.4}
    ]},
    {"molecule": "CC(=O)N1N=C(c2c(-c3ccccc3)c3cc(Cl)ccc3[nH]c2=O)CC1c1ccco1", "note": "(stereo unspecified)", "values": [
      {"measurement": "maximum fold change", "result": 6.87}
    ]},
    {"molecule": "C=CC[n+]1c(/C=C2\\C=CC=CN2C)sc2ccccc21", "values": [
      {"measurement": "maximum fold change", "result": 13.8}
    ]},
    {"molecule": "Cc1cc(NC(=O)CSc2nc3ncccc3c(=O)n2CCc2ccccc2)[nH]n1", "values": [
      {"measurement": "maximum fold change", "result": 3.45}
    ]},
    {"molecule": "Cc1ccccc1-c1nnc(SCC(=O)N2CCC(C)CC2)o1", "values": [
      {"measurement": "maximum fold change", "result": 1.91}
    ]},
    {"molecule": "CCOC(=O)/C(=CC=CN1CCOCC1)/C(=O)C", "values": [
      {"measurement": "maximum fold change", "result": 1.94}
    ]},
    {"molecule": "CCOC(=O)c1c(NC(=O)COc2ccc(Cl)cc2Cl)sc2c1CCC2", "values": [
      {"measurement": "maximum fold change", "result": 3.01}
    ]},
    {"molecule": "N#C/C(=Cc1c(Oc2ccc(cc2)Br)nc2n(c1=O)cccc2)/C(=O)N1CCOCC1", "values": [
      {"measurement": "maximum fold change", "result": 4.23}
    ]},
    {"molecule": "CC(C)NC(=O)C1(c2ccccc2)CCCC1", "values": [
      {"measurement": "maximum fold change", "result": 2.11}
    ]},
    {"molecule": "Cc1cccc(CNCc2c(C(=O)O)c(C)n(Cc3c(F)cccc3Cl)c2C)c1", "values": [
      {"measurement": "maximum fold change", "result": 1.89}
    ]},
    {"molecule": "O=C(CSc1nnc(-c2ccc(Cl)s2)o1)N1CCOCC1", "values": [
      {"measurement": "maximum fold change", "result": 3.21}
    ]},
    {"molecule": "CC1CCN(c2ncnc3sc4c(c23)CCC(C)C4)CC1", "note": "(stereo unspecified)", "values": [
      {"measurement": "maximum fold change", "result": 3.18}
    ]}
  ]
}
